EBI2 block: EBI2 receptor antagonists, beta-arrestin recruitment, primary screen, cell-based, luminescence, 7a,25-OHC stimulation, uHTS. G-protein coupled receptor 183 (Homo sapiens), P32249. 7a,25-OHC stimulated. inhibition, % at 5 µM. hit rate 0.81% among 360,000; in the data active = inhibition above about 38%;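 also: enzyme fragment complementation signal reports receptor beta-arrestin coupling in cells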
Target sequence (P32249 whole entry, looked up, the tested form may be a part): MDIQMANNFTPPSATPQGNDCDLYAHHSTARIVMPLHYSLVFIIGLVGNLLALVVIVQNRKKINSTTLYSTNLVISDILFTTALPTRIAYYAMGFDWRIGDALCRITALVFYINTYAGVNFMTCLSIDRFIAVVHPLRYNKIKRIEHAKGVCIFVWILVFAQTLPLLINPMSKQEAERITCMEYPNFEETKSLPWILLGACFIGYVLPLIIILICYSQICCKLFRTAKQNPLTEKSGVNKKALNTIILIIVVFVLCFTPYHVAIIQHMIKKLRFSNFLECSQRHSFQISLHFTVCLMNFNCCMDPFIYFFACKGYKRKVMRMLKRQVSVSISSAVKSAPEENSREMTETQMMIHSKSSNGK
SENP7 block: SENP7 protease inhibitors, primary screen, biochemical, luminescence, uHTS; inhibition, % at 5 µM; hit rate 1.5% among 330,000; Sentrin-specific protease 7 (Homo sapiens), Q9BQF6; AID 434973, 2010; recombinant SENP7, Z-RLRGG-aminoluciferin luminescence, 40 min;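 active = inhibition above about 50% at the single test dose, limit read from the data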
AHR activator: AHR activators, primary screen, cell-based, luminescence, luciferase reporter, human. AHR-responsive luciferase reporter cells. hit rate 2.5% among 320,000. Aryl hydrocarbon receptor (Homo sapiens), P35869. activation, % at 5 µM. AID 2796, 2010; in the data active = activation above about 47%
SENP8 block-1: human SENP8 protease inhibitors, primary screen, biochemical, fluorescence, Nedd8 protein substrate, uHTS | recombinant SENP8 | hit rate 0.64% among 360,000 | inhibition, % at 20 µM; in the data active = inhibition mostly above about 40%, no sharp cut-off; inactive = mostly below about 27%
Target sequence (Q96LD8 whole entry, looked up): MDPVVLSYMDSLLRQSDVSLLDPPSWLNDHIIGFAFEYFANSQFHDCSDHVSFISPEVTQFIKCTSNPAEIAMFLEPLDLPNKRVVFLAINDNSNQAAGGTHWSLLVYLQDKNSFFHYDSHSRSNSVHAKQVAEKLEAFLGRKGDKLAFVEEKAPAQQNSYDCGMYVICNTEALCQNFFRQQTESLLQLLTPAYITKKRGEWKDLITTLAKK
SENP6 inh: SENP6 protease inhibitors, primary screen, biochemical, luminescence, uHTS; Sentrin-specific protease 6 (Homo sapiens), Q9GZR1; Recombinant SENP6 catalytic domain, aminoluciferin luminescence; inhibition, % at 10 µM; hit rate 1.8% among 330,000; AID 2599, 2010;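 active = inhibition above about 50% at the single tested dose, limit read from the data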
SENP8 block-2: SENP8 protease inhibitors, primary screen, biochemical, luminescence; inhibition, % at 10 µM; hit rate 1.2% among 330,000; AID 2540, 2010; purified SENP8, Z-RLRGG-aminoluciferin cleavage; Sentrin-specific protease 8 (Homo sapiens), Q96LD8; in the data active = inhibition above about 50%
SENP8 inh conf: human SENP8 protease inhibitors, confirmation, biochemical, Nedd8 protein substrate, single concentration | shares compounds with SENP8 block-1 | purified SENP8, Nedd8-AMC/pro-Nedd8 cleavage fluorescence, 30 min | inhibition, % at 25 µM | hit rate 15% among 1,400; in the data active = inhibition mostly above about 39%, no sharp cut-off; inactive = mostly below about 34%
EBI2 antag conf: EBI2 antagonist hit retest, beta-arrestin, confirmation, cell-based, single concentration, luminescence, 7a,25-OHC stimulation | shares compounds with EBI2 block | 7a,25-OHC antagonism | inhibition, % at 5 µM | hit rate 29% among 2,400 | AID 651997, 2013;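 active = inhibition of at least 50%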
EBI2 ag: EBI2 agonist activity of antagonist hits, confirmation, counter-screen for EBI2 antagonist project, cell-based, single concentration, agonist mode, luminescence; shares compounds with EBI2 block; EBI2-expressing cells, 60 min; 0% vehicle, 100% 7α,25-dihydroxycholesterol control; activation, % at 5 µM; 2,400 tested, under 10 active; AID 652000, 2013;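 active = activation of at least 50%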
bGal cs: E. coli beta-galactosidase enzyme inhibition, confirmation, counter-screen for EBI2 antagonist project, biochemical, luminescence, single concentration; shares compounds with EBI2 block; purified beta-galactosidase, luminescent Galacton Star, 15 min; inhibition, % at 5 µM; hit rate 1% among 2,400; AID 652176, 2013;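 active = replicate-average signal at least 3 plate SD below neutral wells, shown as high inhibition, flagging enzyme-inhibiting false positives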;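 also: higher means stronger loss of beta-gal luminescence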
A number is an active result; – = inactive; · = no result shown. The list is not random: actives were taken first. Their share in the collection is about 5%.

SMILES | EBI2 block | SENP7 block | AHR activator | SENP8 block-1 | SENP6 inh | SENP8 block-2 | SENP8 inh conf | others
CC(=O)c1ccc2c(c1)OCO2 | – | – | – | 44.0 | – | – | –
COc1cccc2c1cc([N+](=O)[O-])c1c(C(=O)O)cc3c(c12)OCO3 | – | · | · | 42.4 | · | · | –
O=c1[nH]c(=S)[nH]c(O)c1N=Nc1cccc(S(=O)(=O)N2CCOCC2)c1 | – | – | – | – | – | – | ·
Cn1c(O)c(C=Nc2cccc(C(F)(F)F)c2)c(=O)n(C)c1=O | – | – | – | – | – | – | ·
COc1ccc(-c2cc(=NCCCCCC(=O)O)c3cc(C)ccc3o2)cc1 | – | · | · | – | · | · | ·
COc1cccc(N=Nc2c(O)[nH]c(=S)[nH]c2=O)c1 | – | – | – | 50.7 | – | – | –
Cc1ccc(NC(=O)[C@@H](NC(=O)N2C[C@H]3C[C@@H](C2)c2cccc(=O)n2C3)C(C)C)cc1 | – | – | – | 56.1 | – | – | –
Cc1[nH]n(-c2ccccc2)c(=O)c1C(c1ccc([N+](=O)[O-])cc1)c1c(C)[nH]n(-c2ccccc2)c1=O | – | – | – | 90.1 | – | – | ·
Cn1c[n+](C)cc1C(O)c1ccccc1 (configuration not stated) | – | – | – | – | – | – | ·
O=C(CCC(=O)N1C[C@H]2C[C@@H](C1)c1cccc(=O)n1C2)NCc1cccc(C(F)(F)F)c1 | – | – | – | 49.5 | – | – | –
CN1C2CCC1CC(=NO)C2 | – | – | – | 47.8 | – | – | –
O=C1NC(=O)C(C(CC(=O)c2ccccc2)c2ccccc2)C(=O)N1 (configuration not stated) | – | – | – | – | – | – | ·
Oc1cccc2nc3ccccc3nc12 | – | – | – | 22.0 | – | – | –
CCN1CCN(S(=O)(=O)c2ccc(Cl)nc2)CC1 | – | – | – | 43.5 | – | – | –
Cc1ccccc1CS(=O)(=O)Cc1ccc(C(=O)N2CCC3(CC2)OCCO3)o1 | – | – | – | – | – | – | ·
C/C=C1/CN2[C@@H]3C4CO[C@@H]3c3c([nH]c5cc(OC)ccc35)[C@@H]2CC14 (some centres not stated) | – | – | – | 40.0 | – | – | –
O=C1NC(=O)C(Nc2ccccc2)C(=O)N1 | – | · | · | 63.9 | · | · | 46.1
O=C(NC1(C(F)(F)F)Oc2ccc(Cl)cc2O1)N1CCC2(CC1)OCCO2 (configuration not stated) | – | – | – | 40.3 | – | – | –
COc1ccccc1NC(=O)COC(=O)c1cn(C)c2ccccc12 | – | – | – | – | – | – | ·
COC(=O)C1=C(c2ccc(S(C)(=O)=O)cc2)C[C@@H]2CC[C@H]1N2C(=O)N1CCC(C)CC1 | – | – | – | – | – | – | ·
C=CCN1CCC2(C)c3cc(O)ccc3CC1C2C (configuration not stated) | – | – | – | – | – | – | ·
COCCCn1c(N)c(C(=O)Nc2ccccc2)c2nc3ccccc3nc21 | – | – | – | – | – | – | ·
Cn1c(=O)oc(=O)c2ccccc21 | – | · | · | – | · | · | ·
O=P(O)(Oc1ccccc1)OC(c1ccccc1)C(F)(F)C(F)(F)F (configuration not stated) | – | – | – | – | – | – | ·
Oc1ccc2c3c1OC1c4[nH]c5ccccc5c4C[C@@]4(O)C(C2)N(CC2CC2)CC[C@]314 (some centres not stated) | – | – | – | – | – | – | ·
SMILES | EBI2 block | SENP7 block | AHR activator | SENP8 block-1 | SENP6 inh | SENP8 block-2 | SENP8 inh conf | others
CN1CCN(c2ccc(N)c(N3CCN(C)CC3)c2)CC1 | – | – | – | 51.4 | – | – | –
CCOc1ccc(NC(=O)N2C[C@H]3C[C@@H](C2)c2cccc(=O)n2C3)cc1 | – | – | – | 42.1 | – | – | –
O=c1[nH]c(=S)[nH]c(O)c1N=Nc1cc2c(cc1[N+](=O)[O-])OCO2 | – | – | – | 41.9 | – | – | –
COC1C(OC(=O)c2ccc(C)[nH]2)C(O)C(Oc2ccc3c(O)c(NC(=O)c4ccc(O)c(CC=C(C)C)c4)c(=O)oc3c2Cl)OC1(C)C (configuration not stated) | – | – | – | 40.5 | – | – | –
C=CC12CN(C)C3C4COC(CC41)C1(C(=O)Nc4ccccc41)C32 (configuration not stated) | – | · | · | 40.9 | · | · | –
O=C1NC(=O)C(CCc2ccncc2)(Cc2ccc3c(c2)OCO3)C(=O)N1CCc1ccccc1 (configuration not stated) | – | – | – | 29.1 | – | – | –
Nc1c(C(=O)NCCc2ccccc2)c2nc3ccccc3nc2n1CCN1CCOCC1 | – | – | – | – | – | – | ·
Fc1ccc(Cn2nnnc2C(c2ccc(F)cc2)N2CC=C(c3ccc(F)cc3)CC2)cc1 (configuration not stated) | – | – | – | – | – | – | ·
CCOC(=O)[C@]12Cc3cc(Cl)ccc3[C@H]1N(C1CCCCC1)C(=O)c1ccccc12 | 75.9 | · | · | – | · | · | ·
O=c1ccc2c(O)c3ccoc3cc2o1 | – | – | – | 48.4 | – | – | –
O=C(CCC(=O)N1C[C@H]2C[C@@H](C1)c1cccc(=O)n1C2)NCc1ccccc1 | – | – | – | – | – | – | ·
O=C1CC(=O)N(c2cccc(F)c2)C(=O)N1 | – | – | – | – | – | – | ·
O=[N+]([O-])c1ccc(NCc2ccc(Cl)cc2)c2ccncc12 | – | – | 65.4 | 43.2 | – | – | –
CCN1CCN(C(=O)COc2ccc(S(=O)(=O)N3CCOCC3)cc2Cl)CC1 | – | – | – | – | – | – | ·
Nc1ccccc1Cl | – | – | – | – | – | – | ·
O=[N+]([O-])c1cc(F)c(N2CCCC2)cc1Br | – | – | – | – | – | – | ·
CN1CCN(c2cc(N3CCCC3)c([N+](=O)[O-])cc2F)CC1 | – | – | – | 44.9 | – | – | –
c1ccc(CC(NCc2ccco2)c2ccccc2)cc1 (configuration not stated) | – | – | – | – | – | – | ·

Screening data from PubChem BioAssay.
